Laboratory results as given in the supplement of paper PMC12632987.

B1: uchl1_143_7478 (protein)
chain: GAPEPEIPVIRLELDAADSDEEIRKRALEAAKEAAEKGAALEIIITVPPDPNARVRANNIAKRLAREIIKKYGDKIKELRVLLRDEETGREDLIALYEKP
B2: uchl1_143_7476 (protein)
chain: PPEALPVLETTIEVSEDDTPEEIRARLMAAIDEALAAGKAARIVIVVPPDANKRLMVNTVARRVAREAARRYGERLRYLEILLRDKETGKEQLVALVERP
B3: uchl1_143_7486 (protein)
chain: EVEVIELSEEEVAEILALSPEEALERLKEILREAVELGKDTRVLIPAPEDANDRLRLNTLVRRAAREVAKEYADKIESVTISQERDPNGRPRIVVEIKVK
B4: uchl1_143_7485 (protein)
chain: EVRVIELTPEQVAAILSASPEAALATLEAIFEAAVALGVDTRVVLPAPADANDRLRLNTLVRRAARRVAKRRADEIDAVVISNERDPDRPARLVVTITVK
B5: uchl1_143_7481 (protein)
chain: SLENVEVLEVEITVTRETRPEDLYARLLAAIREAHAAGKALRITITVEPDANVRVMVGNVAKRAVRDAAQELGEPFVRTLILARDAETGKTQTLVDVEAP
B6: uchl1_143_7484 (protein)
chain: EVKVIELSPEEVAEILSASPEEALARLKEILEEAVELGVDTEVVLPAPADANDRLRLNTLVRRAAREVAKKYADKIDSVTISQRLDPDEPPKLVVSIKVK
B7: uchl1_143_7472 (protein)
chain: AAEARPVRTVEIDVTLDDTPEEIEARLLAAAEEAIAAGEDLRIVVTVPPDPNKRLMVNTVAKRVARRVARAHADRVRRLEIYARDAETGKEQLIAEIVRP
B8: uchl1_143_7473 (protein)
chain: HHHMMETETVEIEVKEDDTPEEIRERMMKAIEEAIAAGKNLRIVITVPSDANKRLMANTVAKRVAREAAKKYREKLKRLEIYLRDKETGKEDLIALVENP
B9: uchl1_143_7477 (protein)
chain: GAPEEPIETIKLTLDASMSDEEIRAKAMAAAEEAAAKGAALEITIVVPPDPNARVRANNIAKRIAREIIQKYGDKIKELKIYLQDEETGKKDLIALYEKP
B10: uchl1_143_7471 (protein)
chain: GEPEPPTLEVHIEVDETTTPEEIREKLWKAIEEAAKAKKNLKITITVPADSNKRLMVTTVAKRVAREAAKKYKNELKKLEIYARDAATGKEQLIAEYENP
B11: uchl1_143_7482 (protein)
chain: EVEVIRLTPEEVEEILSLSPEEALARVKEILAAAVELGKDTEVVFPAPEDANDRLRLGTIVRRAAREVAKEYADKIESVEIYQEKDPDEPPRLVVRITKK
B12: uchl1_143_7479 (protein)
chain: GAAPRPVVTTTLTFTEEDTPEEIRARITAALRALVATGQDGVLLLTVPPNPHMRVMVNTVARRALREVAQATHAPGVTLTVQARDAETGKVDTLATAVLE
B13: uchl1_143_7474 (protein)
chain: PLEHMEIETVEIEVSETDTPEEIEKRLREAIEKGIEKGKALRIVVTVPPDANKRLMVNTVARRVARETAKKYKDKLKYLEILLRDRETGKVDLAALIERP
B14: uchl1_143_7483 (protein)
chain: EVVVIELSPEEVEEILSLSPEEALERVYEILREAVELGRDTEVVFPAPADANDRLRLGTIVRRAARKVAKDRADLIDAVEIYQRRDPNRPPALVVRITRK
B15: uchl1_143_7475 (protein)
chain: APAALEVLTTHLEVGEDDTPEEIRARLLAAIDEALAAGKAAEIVVTVPPDANKRLMVNTVARRVAREAARRYGDRLRLLRILLRDAETGRTQLVALVERP
B16: uchl1_143_7480 (protein)
chain: GAPARPVVTRTLRFTEEDTPEEIRARITAAIRALVATGQDGVLLLTVPPNPNMRVMVSTVARRALREVAQETRAPGVTLTVEARDEETGKVDVLATADLK

What follows are binders tested against UCHL1, P09936 (assay: median log2 fold change of GCK-ALFA target abundance (FLAG IP / Myc IP barcode read proportion) (log2 ratio); each designed protein is fused to an ALFA-tag nanobody in HEK293 cells to bring the named protein to FLAG-tagged glucokinase (GCK); Myc marks an untargeted standard; higher = target protein stabilised (more abundant)). Details: target protein: 3xFLAG-MCP-GCK-ALFA reporter; HEK293 landing pad (RPLP).
How it was run: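 HEK293 landing-pad cells received a recombined binder library fused to the ALFA nanobody and were induced with 2 μg mL^−1 doxycycline, then transfected with a plasmid encoding a FLAG-tagged target and a Myc-tagged standard. Lysates were collected after 48 h for anti-FLAG and anti-Myc immunoprecipitation, and the circular RNA barcodes were reverse transcribed, amplified and sequenced. Target abundance for each binder is the median log2 ratio of FLAG to Myc barcode read proportions. Barcodes had to reach a proportion of at least 10^−7 in both replicates, each binder needed at least 3 barcodes per replicate, a pseudocount of 10^−6 was applied, and the two replicates were pooled.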

UCHL1, P09936, sequence (P09936 whole entry, looked up, the tested form may be a part): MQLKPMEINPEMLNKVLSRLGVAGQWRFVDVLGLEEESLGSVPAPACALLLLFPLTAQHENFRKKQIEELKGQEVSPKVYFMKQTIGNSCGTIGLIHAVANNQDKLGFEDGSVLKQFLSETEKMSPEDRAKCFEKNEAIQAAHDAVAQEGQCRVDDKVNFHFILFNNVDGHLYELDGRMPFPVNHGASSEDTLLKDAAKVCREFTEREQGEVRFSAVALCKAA

Row | Binder | median log2 fold change
1 | B1 | 0.179
2 | B2 | 0.0615
3 | B3 | 0.252
4 | B4 | -0.394
5 | B5 | 0.391
6 | B6 | 0.0432
7 | B7 | 0.3
8 | B8 | 0.139
9 | B9 | 0.136
10 | B10 | 0.0842
11 | B11 | 0.231
12 | B12 | 0.219
13 | B13 | 0.325
14 | B14 | -0.0334
15 | B15 | 0.136
16 | B16 | -0.0743
